Results from the supplement of paper PMC11732987, “Enantioselective OTUD7B fragment discovery through chemoproteomics screening and high-throughput optimisation” (Communications Chemistry, 2025).

What was measured:
Experiment in all cases: log2 ratio of Biotin-Ahx-Ub-VS probe labelling (fragment/DMSO); higher = less target engagement (more negative = stronger competition), active = hit call of the paper (q ≤ 0.05, log2 ratio ≤ -1)
Conditions in all cases: compound concentration: 200 uM; treatment time: 3 h
[1] = biological target: USP34 (UniProt Q70CQ2)
USP34, sequence (Q70CQ2 whole entry, the tested form may be a part): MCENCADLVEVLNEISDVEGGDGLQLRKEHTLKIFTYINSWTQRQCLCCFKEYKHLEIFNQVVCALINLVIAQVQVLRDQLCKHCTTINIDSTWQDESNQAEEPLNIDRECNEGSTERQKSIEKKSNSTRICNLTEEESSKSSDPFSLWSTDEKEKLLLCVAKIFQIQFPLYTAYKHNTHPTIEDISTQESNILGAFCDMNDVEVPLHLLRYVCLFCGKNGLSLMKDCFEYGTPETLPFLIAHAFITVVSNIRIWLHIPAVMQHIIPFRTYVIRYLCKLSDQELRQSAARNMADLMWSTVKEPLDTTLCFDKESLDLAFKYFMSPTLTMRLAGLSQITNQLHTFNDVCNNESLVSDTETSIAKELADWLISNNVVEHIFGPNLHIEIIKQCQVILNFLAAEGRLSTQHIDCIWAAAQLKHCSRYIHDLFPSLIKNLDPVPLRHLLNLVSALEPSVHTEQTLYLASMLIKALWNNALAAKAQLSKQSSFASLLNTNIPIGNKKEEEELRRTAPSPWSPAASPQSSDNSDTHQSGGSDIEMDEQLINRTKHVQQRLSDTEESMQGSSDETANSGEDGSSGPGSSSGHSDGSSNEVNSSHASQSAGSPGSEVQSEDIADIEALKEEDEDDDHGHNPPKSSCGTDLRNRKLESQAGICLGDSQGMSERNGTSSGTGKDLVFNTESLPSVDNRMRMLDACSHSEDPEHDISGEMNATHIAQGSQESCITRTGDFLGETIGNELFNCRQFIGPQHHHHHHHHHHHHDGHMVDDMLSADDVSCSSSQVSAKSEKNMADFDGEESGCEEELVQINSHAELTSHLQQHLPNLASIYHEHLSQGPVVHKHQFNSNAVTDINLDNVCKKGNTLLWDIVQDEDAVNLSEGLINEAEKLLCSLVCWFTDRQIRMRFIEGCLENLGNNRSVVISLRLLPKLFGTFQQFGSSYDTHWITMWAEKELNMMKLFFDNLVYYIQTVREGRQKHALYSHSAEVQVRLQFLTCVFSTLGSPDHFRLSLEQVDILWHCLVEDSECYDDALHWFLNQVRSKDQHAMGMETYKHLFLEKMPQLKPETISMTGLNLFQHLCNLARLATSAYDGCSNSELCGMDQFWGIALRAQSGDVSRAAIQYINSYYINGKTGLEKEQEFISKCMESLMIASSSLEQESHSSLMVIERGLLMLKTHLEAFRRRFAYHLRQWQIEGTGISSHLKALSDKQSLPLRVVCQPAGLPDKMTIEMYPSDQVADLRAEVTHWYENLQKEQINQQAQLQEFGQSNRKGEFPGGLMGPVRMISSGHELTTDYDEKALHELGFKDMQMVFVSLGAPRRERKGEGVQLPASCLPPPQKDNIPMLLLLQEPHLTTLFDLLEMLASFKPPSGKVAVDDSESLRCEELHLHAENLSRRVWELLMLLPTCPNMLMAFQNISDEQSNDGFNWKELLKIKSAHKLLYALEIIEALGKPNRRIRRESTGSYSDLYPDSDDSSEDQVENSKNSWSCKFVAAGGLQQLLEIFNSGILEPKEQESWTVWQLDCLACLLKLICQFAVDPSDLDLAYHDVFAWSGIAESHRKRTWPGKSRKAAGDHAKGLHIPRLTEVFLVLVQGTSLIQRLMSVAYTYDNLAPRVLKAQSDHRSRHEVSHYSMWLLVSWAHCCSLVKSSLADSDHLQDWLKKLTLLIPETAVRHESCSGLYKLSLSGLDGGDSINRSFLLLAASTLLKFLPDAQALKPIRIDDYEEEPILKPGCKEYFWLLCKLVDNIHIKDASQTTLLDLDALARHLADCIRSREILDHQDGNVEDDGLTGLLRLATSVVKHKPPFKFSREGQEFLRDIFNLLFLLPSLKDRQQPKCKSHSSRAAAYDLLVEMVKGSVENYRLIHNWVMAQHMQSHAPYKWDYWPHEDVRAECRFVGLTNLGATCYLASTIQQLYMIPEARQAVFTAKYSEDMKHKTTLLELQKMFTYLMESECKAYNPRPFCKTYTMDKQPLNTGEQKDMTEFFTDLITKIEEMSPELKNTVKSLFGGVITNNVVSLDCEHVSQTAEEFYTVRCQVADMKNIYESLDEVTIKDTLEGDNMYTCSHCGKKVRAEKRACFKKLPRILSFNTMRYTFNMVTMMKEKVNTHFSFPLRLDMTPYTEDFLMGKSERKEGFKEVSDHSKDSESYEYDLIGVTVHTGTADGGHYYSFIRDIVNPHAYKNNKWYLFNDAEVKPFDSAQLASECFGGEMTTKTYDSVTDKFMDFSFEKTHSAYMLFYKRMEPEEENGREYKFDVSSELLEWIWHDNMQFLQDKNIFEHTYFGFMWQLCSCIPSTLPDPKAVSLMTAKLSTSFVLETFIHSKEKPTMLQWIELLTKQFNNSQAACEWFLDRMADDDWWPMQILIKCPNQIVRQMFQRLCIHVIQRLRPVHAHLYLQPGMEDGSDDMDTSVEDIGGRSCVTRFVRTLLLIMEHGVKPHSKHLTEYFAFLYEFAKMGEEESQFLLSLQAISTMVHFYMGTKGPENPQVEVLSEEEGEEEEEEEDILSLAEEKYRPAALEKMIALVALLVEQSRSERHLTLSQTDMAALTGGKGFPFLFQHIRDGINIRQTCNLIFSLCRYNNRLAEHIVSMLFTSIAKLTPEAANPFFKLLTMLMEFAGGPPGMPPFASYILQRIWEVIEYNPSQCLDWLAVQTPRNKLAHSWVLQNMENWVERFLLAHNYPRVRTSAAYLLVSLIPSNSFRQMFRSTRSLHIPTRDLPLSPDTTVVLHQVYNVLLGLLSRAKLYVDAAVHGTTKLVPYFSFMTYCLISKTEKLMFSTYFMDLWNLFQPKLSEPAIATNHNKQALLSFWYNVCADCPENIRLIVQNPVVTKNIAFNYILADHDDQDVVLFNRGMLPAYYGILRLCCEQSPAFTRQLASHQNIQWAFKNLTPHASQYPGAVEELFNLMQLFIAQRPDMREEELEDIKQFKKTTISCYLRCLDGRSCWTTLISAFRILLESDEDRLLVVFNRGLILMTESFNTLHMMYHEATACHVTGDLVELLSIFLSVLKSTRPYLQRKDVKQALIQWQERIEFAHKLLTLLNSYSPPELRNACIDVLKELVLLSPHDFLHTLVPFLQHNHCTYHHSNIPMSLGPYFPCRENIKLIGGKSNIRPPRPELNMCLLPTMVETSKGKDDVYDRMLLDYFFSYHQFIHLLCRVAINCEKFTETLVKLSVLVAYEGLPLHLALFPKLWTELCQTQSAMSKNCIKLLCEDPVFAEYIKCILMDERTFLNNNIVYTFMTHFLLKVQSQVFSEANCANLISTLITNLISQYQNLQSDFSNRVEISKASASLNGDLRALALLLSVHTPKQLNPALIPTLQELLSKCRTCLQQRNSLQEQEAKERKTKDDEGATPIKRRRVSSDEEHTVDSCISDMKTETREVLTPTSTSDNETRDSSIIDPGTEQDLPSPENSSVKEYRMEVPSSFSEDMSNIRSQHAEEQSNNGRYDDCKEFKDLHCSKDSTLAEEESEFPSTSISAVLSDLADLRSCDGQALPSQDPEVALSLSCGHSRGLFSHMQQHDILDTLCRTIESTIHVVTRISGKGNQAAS
Outline: (§1)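 Labelled DUBs from HEK293T lysate were NeutrAvidin-enriched, digested with LysC and trypsin, and run by diaPASEF LC-MS/MS. Before that, each 495 µg sample in Tris/CHAPS/IGEPAL buffer with protease inhibitors was treated in triplicate with fragment at 200 µM or vehicle for 3 h, then with Biotin-Ahx-Ub-VS at 0.5 µM final for 1 h. Values are average log2 ratios of fragment over vehicle by unpaired t-test, based on global-median-normalised Spectronaut label-free quantities from proteins with ≥2 unique peptides.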

[2] = biological target: T1, USP36 (UniProt Q9P275)
T1 sequence (whole entry): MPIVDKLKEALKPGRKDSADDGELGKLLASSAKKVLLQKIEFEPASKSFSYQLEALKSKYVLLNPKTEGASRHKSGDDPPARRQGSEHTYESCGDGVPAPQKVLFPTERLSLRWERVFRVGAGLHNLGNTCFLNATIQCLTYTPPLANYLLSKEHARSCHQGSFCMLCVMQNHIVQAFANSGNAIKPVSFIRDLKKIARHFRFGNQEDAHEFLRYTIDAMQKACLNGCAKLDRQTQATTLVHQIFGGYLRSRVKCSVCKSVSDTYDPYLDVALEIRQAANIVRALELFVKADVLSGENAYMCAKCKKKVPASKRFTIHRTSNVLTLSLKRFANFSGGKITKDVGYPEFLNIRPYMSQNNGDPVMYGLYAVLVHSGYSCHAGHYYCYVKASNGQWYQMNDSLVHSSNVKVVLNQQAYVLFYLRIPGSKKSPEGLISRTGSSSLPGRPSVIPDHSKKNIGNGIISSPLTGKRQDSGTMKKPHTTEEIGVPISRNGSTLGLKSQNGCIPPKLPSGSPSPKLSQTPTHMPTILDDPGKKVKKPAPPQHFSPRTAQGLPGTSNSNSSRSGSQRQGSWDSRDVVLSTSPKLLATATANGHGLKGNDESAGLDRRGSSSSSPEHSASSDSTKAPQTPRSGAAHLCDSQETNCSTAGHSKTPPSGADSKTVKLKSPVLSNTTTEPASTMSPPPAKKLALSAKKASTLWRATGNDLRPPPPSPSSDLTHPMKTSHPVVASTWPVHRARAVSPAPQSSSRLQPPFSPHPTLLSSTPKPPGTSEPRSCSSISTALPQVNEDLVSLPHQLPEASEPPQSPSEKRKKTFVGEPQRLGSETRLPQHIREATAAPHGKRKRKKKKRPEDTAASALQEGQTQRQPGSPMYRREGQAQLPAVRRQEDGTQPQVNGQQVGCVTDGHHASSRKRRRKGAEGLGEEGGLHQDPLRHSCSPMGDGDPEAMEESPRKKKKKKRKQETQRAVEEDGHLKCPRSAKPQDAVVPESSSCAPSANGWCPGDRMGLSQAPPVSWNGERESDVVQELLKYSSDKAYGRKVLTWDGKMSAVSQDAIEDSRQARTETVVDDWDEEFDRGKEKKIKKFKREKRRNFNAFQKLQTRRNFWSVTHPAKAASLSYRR
Outline: as §1

[3] = biological target: T2, USP38 (UniProt Q8NB14)
T2 sequence (whole entry): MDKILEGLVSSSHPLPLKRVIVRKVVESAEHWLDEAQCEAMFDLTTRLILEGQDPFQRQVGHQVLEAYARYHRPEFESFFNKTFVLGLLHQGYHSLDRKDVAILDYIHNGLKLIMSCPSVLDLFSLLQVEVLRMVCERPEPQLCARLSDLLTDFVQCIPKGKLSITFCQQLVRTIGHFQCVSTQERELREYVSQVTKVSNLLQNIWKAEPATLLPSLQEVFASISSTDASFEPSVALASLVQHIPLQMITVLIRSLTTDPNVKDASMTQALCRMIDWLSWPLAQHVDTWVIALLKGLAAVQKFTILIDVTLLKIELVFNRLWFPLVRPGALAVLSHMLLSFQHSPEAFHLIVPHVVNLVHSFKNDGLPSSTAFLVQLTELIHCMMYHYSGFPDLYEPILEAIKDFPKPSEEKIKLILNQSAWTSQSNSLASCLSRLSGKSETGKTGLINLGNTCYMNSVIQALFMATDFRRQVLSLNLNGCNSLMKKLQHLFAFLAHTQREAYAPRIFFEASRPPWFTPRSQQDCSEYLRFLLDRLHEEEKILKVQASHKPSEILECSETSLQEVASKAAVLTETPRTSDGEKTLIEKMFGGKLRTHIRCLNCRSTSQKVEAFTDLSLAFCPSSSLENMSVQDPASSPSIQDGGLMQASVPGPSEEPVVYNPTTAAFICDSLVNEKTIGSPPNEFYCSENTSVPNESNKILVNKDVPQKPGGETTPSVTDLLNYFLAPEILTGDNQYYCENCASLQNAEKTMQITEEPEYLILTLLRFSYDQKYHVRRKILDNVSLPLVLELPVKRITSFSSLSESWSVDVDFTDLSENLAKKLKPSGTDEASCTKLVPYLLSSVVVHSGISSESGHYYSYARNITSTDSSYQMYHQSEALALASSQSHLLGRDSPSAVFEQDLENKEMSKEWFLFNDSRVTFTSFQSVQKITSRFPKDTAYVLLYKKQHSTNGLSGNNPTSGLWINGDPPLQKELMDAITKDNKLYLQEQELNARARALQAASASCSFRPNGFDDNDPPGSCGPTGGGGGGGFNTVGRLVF
Outline: as §1

[4] = biological target: T3, USP39 (UniProt Q53GS9)
T3 sequence (whole entry): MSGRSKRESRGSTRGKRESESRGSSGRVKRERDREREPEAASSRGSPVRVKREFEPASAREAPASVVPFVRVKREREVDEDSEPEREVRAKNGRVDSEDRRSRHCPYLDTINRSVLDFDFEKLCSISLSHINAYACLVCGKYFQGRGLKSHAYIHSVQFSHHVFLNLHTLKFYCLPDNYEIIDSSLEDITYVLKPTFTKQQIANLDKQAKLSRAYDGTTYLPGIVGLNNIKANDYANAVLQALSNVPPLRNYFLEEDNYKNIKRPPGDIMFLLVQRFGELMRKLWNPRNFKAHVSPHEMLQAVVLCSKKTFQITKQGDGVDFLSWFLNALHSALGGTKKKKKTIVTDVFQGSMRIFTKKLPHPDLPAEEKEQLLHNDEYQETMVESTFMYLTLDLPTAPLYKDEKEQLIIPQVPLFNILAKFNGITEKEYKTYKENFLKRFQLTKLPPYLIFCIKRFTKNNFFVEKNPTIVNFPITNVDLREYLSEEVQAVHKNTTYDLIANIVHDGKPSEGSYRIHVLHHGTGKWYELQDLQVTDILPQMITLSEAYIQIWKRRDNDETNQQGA
Outline: as §1

[5] = biological target: T4, USP4 (UniProt Q13107)
T4 sequence (whole entry): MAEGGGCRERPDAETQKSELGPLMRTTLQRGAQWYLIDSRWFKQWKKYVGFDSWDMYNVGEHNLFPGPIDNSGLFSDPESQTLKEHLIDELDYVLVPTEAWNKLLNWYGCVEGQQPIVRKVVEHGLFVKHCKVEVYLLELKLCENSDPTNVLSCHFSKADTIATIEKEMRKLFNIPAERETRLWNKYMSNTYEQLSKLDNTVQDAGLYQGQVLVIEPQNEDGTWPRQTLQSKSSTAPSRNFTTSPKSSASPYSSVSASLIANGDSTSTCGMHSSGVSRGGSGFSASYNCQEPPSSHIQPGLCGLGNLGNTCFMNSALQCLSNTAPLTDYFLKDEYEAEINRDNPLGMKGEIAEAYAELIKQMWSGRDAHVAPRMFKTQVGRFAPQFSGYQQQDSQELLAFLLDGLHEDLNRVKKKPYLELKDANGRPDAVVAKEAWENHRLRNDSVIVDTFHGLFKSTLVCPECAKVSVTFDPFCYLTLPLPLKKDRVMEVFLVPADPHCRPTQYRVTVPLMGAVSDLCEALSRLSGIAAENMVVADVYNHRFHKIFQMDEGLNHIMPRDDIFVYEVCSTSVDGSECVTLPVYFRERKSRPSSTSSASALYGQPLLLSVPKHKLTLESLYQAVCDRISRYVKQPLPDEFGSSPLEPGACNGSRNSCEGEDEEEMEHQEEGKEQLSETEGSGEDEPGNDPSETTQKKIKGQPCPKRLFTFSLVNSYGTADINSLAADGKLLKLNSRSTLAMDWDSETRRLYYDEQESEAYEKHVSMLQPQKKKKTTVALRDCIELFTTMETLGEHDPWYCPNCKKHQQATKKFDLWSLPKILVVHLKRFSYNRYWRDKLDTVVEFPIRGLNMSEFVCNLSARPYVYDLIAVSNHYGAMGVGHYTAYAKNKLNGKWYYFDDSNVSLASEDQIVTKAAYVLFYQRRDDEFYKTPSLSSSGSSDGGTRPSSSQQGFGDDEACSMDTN
Outline: as §1

Measured: log2 ratio of Biotin-Ahx-Ub-VS probe labelling

O=C(CCl)NCc1cccc(F)c1
inactive: [1] -0.0351 | [2] -0.312 | [3] 0.0703 | [4] -0.114 | [5] -0.0159
